Assay results: the supplement of paper PMC9262897, “Low-cost anti-mycobacterial drug discovery using engineered E. coli” (Nature Communications, 2022)
Where a name gives a salt, the structure may show the parent alone. ± gives the standard deviation of the averaged measurements.

Experiments:
Experiment in all cases: growth (OD600 after 10 h); higher = more growth (less inhibition)
[1] = system: E. coli TESEC Alr+ wild-type control; conditions: compound 0.1 mM; raw OD600 reference: median of DMSO wells 0.241, cell-free background 0.041
Description: (§1)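 TESEC Mtb Alr E. coli, or the Alr+ wild-type control, in 384-well plates with Prestwick library compounds at 0.1 mM and 1% DMSO, across arabinose induction levels of 1E3 to 1E7 nM. Growth is read as OD600 after 10 h at 37 °C in triplicate biological replicates.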

E. coli TESEC Mtb Alr [2] = conditions: compound 0.1 mM
Description: as §1

E. coli TESEC Mtb Asd = conditions: compound 0.1 mM
Description: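 TESEC E. coli strains in which the native enzyme is deleted and replaced by arabinose-inducible Mtb Asd, DapB, CysH or TrpD, each grown in its selective medium. Strains were screened against the Prestwick library at 0.1 mM and 1% DMSO in 384-well format at low and high arabinose induction. Growth is read as OD600 after 10 h in triplicate.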

[3] = system: E. coli TESEC Alr+ wild-type control; conditions: compound 0.1 mM; raw OD600 reference: median of DMSO wells 0.49, cell-free background 0.052
Description: (§2)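 TESEC Mtb Alr E. coli (ΔaraC ΔtolC ΔentC Δalr ΔdadX, arabinose-inducible Mtb Alr) or the Alr+ wild-type control strain, grown in defined M9-fructose medium without D-alanine in 96-well plates with Prestwick library compounds at 0.1 mM and 1% DMSO. Low Alr induction is 0.1 µM arabinose and high induction is 10 mM arabinose.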

E. coli TESEC Mtb Alr [4] = conditions: compound 0.1 mM; remark: listed apart in the source
Description: as §2

[5] = arabinose 1000 nM, raw OD600 reference: median of DMSO wells 0.294, cell-free background 0.041
[6] = arabinose 10000 nM, raw OD600 reference: median of DMSO wells 0.264, cell-free background 0.041
[7] = arabinose 100000 nM, raw OD600 reference: median of DMSO wells 0.201, cell-free background 0.041
[8] = arabinose 1000000 nM, raw OD600 reference: median of DMSO wells 0.193, cell-free background 0.041
[9] = arabinose 10000000 nM, raw OD600 reference: median of DMSO wells 0.146, cell-free background 0.041
[10] = arabinose induction (level): High, raw OD600 reference: median of DMSO wells 0.331, cell-free background 0.041
[11] = arabinose induction (level): Low, raw OD600 reference: median of DMSO wells 0.417, cell-free background 0.041
[12] = arabinose 100 nM, raw OD600 reference: median of DMSO wells 0.413, cell-free background 0.052
[13] = arabinose 10000000 nM, raw OD600 reference: median of DMSO wells […], cell-free background 0.052

Row | SMILES | growth [1] | growth (E. coli TESEC Mtb Alr [2]; [5]) | growth (E. coli TESEC Mtb Alr [2]; [6]) | growth (E. coli TESEC Mtb Alr [2]; [7]) | growth (E. coli TESEC Mtb Alr [2]; [8]) | growth (E. coli TESEC Mtb Alr [2]; [9]) | growth (E. coli TESEC Mtb Asd; [10]) | growth (E. coli TESEC Mtb Asd; [11]) | growth [3] | growth (E. coli TESEC Mtb Alr [4]; [12]) | growth (E. coli TESEC Mtb Alr [4]; [13])
1 | CC(C(=O)O)c1ccc(-c2ccccc2)c(F)c1 (stereo not drawn) [Flurbiprofen] | 0.188 ± 0.0069 | 0.239 ± 0.014 | 0.23 ± 0.0069 | 0.168 ± 0.0089 | 0.161 ± 0.0092 | 0.1346 ± 0.00075 | 0.366 ± 0.076 | 0.238 ± 0.056 | 0.486 ± 0.025 | 0.387 ± 0.021 | 0.286 ± 0.014
2 | CCCCc1nc(Cl)c(CO)n1Cc1ccc(-c2ccccc2-c2nnn[nH]2)cc1 [Losartan] | 0.204 ± 0.0085 | 0.281 ± 0.015 | 0.258 ± 0.0039 | 0.209 ± 0.026 | 0.161 ± 0.0058 | 0.1297 ± 0.0011 | 0.23 ± 0.017 | 0.409 ± 0.0075 | 0.495 ± 0.071 | 0.4187 ± 0.0032 | 0.279 ± 0.0092
3 | CCCCc1oc2ccccc2c1C(=O)c1cc(I)c(OCCN(CC)CC)c(I)c1 [Amiodarone hydrochloride] | 0.263 ± 0.01 | 0.325 ± 0.0083 | 0.324 ± 0.0065 | 0.193 ± 0.0069 | 0.177 ± 0.0065 | 0.153 ± 0.0059 | 0.284 ± 0.017 | 0.338 ± 0.033 | 0.58 ± 0.025 | 0.424 ± 0.057 | 0.316 ± 0.044
4 | CC(C)(C)NCC(O)COc1cccc2c1CC(O)C(O)C2 (stereo not drawn) [Nadolol] | 0.254 ± 0.016 | 0.303 ± 0.014 | 0.267 ± 0.0029 | 0.192 ± 0.025 | 0.2 ± 0.0078 | 0.137 ± 0.0026 | 0.336 ± 0.067 | 0.442 ± 0.0083 | 0.493 ± 0.12 | 0.408 ± 0.011 | 0.384 ± 0.015
5 | C=CCN1CCCC1CNC(=O)c1cc2nn[nH]c2cc1OC (stereo not drawn) [Alizapride HCl] | 0.234 ± 0.0057 | 0.277 ± 0.0082 | 0.271 ± 0.01 | 0.218 ± 0.025 | 0.191 ± 0.0082 | 0.143 ± 0.0052 | 0.299 ± 0.032 | 0.373 ± 0.05 | 0.536 ± 0.045 | 0.406 ± 0.011 | 0.336 ± 0.011
6 | Cn1c(=O)c2c(ncn2CC2OCCO2)n(C)c1=O [Doxofylline] | 0.248 ± 0.0076 | 0.302 ± 0.015 | 0.259 ± 0.01 | 0.197 ± 0.017 | 0.179 ± 0.011 | 0.158 ± 0.0092 | 0.476 ± 0.018 | 0.469 ± 0.035 | 0.475 ± 0.076 | 0.408 ± 0.0051 | 0.334 ± 0.01
7 | CC(C)C(=O)c1c(C(C)C)nn2ccccc12 [Ibudilast] | 0.163 ± 0.0085 | 0.221 ± 0.0062 | 0.245 ± 0.0022 | 0.148 ± 0.0046 | 0.134 ± 0.0043 | 0.127 ± 0.0043 | 0.183 ± 0.011 | 0.372 ± 0.032 | 0.49 ± 0.013 | 0.401 ± 0.0083 | 0.229 ± 0.0069
8 | C[C@]12CC[C@@H]3c4ccc(O)cc4CC[C@H]3[C@@H]1CCC2=O [Estrone] | 0.185 ± 0.0043 | 0.249 ± 0.0084 | 0.23 ± 0.0023 | 0.187 ± 0.0045 | 0.153 ± 0.0041 | 0.129 ± 0.0036 | 0.281 ± 0.031 | 0.36 ± 0.074 | 0.511 ± 0.013 | 0.402 ± 0.011 | 0.291 ± 0.0057
9 | Nc1nc(Cl)nc2c1ncn2[C@H]1C[C@H](O)[C@@H](CO)O1 [Cladribine] | 0.263 ± 0.14 | 0.165 ± 0.0084 | 0.0701 ± 0.0033 | 0.118 ± 0.018 | 0.0623 ± 0.0011 | 0.07457 ± 0.00035 | 0.409 ± 0.08 | 0.217 ± 0.015 | 0.577 ± 0.12 | 0.42 ± 0.0056 | 0.219 ± 0.031
10 | O=C(CCCCCCC(=O)Nc1ccccc1)NO [Vorinostat] | 0.253 ± 0.0073 | 0.295 ± 0.0062 | 0.238 ± 0.0041 | 0.164 ± 0.012 | 0.153 ± 0.0023 | 0.124 ± 0.011 | 0.195 ± 0.028 | 0.335 ± 0.061 | 0.495 ± 0.099 | 0.415 ± 0.01 | 0.3 ± 0.021
11 | C[C@]12CCC(=O)C=C1CC[C@@H]1[C@@H]2[C@@H](O)C[C@@]2(C)[C@H]1CC[C@]2(O)C(=O)CO [Hydrocortisone base] | 0.218 ± 0.012 | 0.265 ± 0.024 | 0.253 ± 0.0038 | 0.173 ± 0.026 | 0.169 ± 0.0059 | 0.137 ± 0.0037 | 0.294 ± 0.076 | 0.307 ± 0.074 | 0.578 ± 0.1 | 0.407 ± 0.0089 | 0.302 ± 0.0092
12 | CCN(CC)CCOC(=O)c1ccc(N)cc1 [Procaine hydrochloride] | 0.254 ± 0.0063 | 0.254 ± 0.065 | 0.273 ± 0.0077 | 0.2 ± 0.034 | 0.193 ± 0.0097 | 0.146 ± 0.0049 | 0.339 ± 0.035 | 0.384 ± 0.038 | 0.52 ± 0.05 | 0.412 ± 0.0056 | 0.259 ± 0.17
13 | CC(C)[C@H](N)C(=O)OCCOCn1cnc2c(=O)nc(N)[nH]c21 [Valacyclovir hydrochloride] | 0.243 ± 0.0038 | 0.302 ± 0.0067 | 0.2661 ± 0.0012 | 0.22 ± 0.039 | 0.195 ± 0.0058 | 0.144 ± 0.0025 | 0.258 ± 0.006 | 0.365 ± 0.054 | 0.533 ± 0.17 | 0.408 ± 0.0084 | 0.369 ± 0.0047
14 | CCCSc1ccc2[nH]c(NC(=O)OC)nc2c1 [Albendazole] | 0.246 ± 0.025 | 0.274 ± 0.021 | 0.255 ± 0.0036 | 0.211 ± 0.031 | 0.1462 ± 0.00096 | 0.137 ± 0.0025 | 0.41 ± 0.017 | 0.409 ± 0.033 | 0.48 ± 0.013 | 0.428 ± 0.01 | 0.419 ± 0.054
15 | COc1ccc(-c2ccc(=N)n(CCCC(=O)O)n2)cc1 [Gabazine bromide] | 0.247 ± 0.012 | 0.279 ± 0.029 | 0.262 ± 0.007 | 0.225 ± 0.027 | 0.19 ± 0.0086 | 0.148 ± 0.0044 | 0.232 ± 0.02 | 0.342 ± 0.055 | 0.599 ± 0.11 | 0.402 ± 0.0095 | 0.341 ± 0.0049
16 | CCCCN(CCCC)CCCOC(=O)c1ccc(N)cc1 [Butacaine] | 0.2003 ± 0.0014 | 0.284 ± 0.019 | 0.275 ± 0.01 | 0.181 ± 0.013 | 0.189 ± 0.0068 | 0.14 ± 0.0032 | 0.275 ± 0.029 | 0.445 ± 0.06 | 0.474 ± 0.038 | 0.408 ± 0.013 | 0.337 ± 0.019
17 | Nc1nc(O)c2ncn(CCC(CO)CO)c2n1 [Penciclovir] | 0.25 ± 0.0069 | 0.31 ± 0.013 | 0.262 ± 0.0029 | 0.24 ± 0.042 | 0.18 ± 0.011 | 0.1665 ± 0.0015 | 0.228 ± 0.033 | 0.329 ± 0.033 | 0.455 ± 0.03 | 0.411 ± 0.0086 | 0.36 ± 0.021
18 | CC(=O)OCC(=O)NCCCOc1cccc(CN2CCCCC2)c1 [Roxatidine Acetate HCl] | 0.241 ± 0.013 | 0.302 ± 0.0074 | 0.265 ± 0.008 | 0.212 ± 0.024 | 0.186 ± 0.0084 | 0.139 ± 0.0026 | 0.29 ± 0.046 | 0.389 ± 0.023 | 0.673 ± 0.062 | 0.408 ± 0.0076 | 0.3569 ± 0.0035
